# Data as given in PubChem BioAssay (NCATS).
# Inconclusive results are not listed. Where a call stands in place of a potency, no number is given. The source made the active and inactive calls. Unless noted, calls follow the shape of the dose curve; as a rule, active = well fitted curve in the direction sought with a large enough effect; inconclusive = small, poorly fitted or top-dose-only effect, or another doubt; inactive = no such curve, though single readings can be large; an effect the other way counts as inactive or inconclusive.
# Assays:
# [1] = qHTS for differential inhibitors of proliferation of Plasmodium falciparum line GB4 (AID 1816); conditions: Potency: Plasmodium falciparum GB4 proliferation inhibition;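 also: parasite growth measured after 72 h incubation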; also: potency is read from the fitted curve at half-maximal effect
# [2] = qHTS for differential inhibitors of proliferation of Plasmodium falciparum line 3D7 (AID 1876);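 also: parasite growth measured after three days of culture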
# [3] = qHTS for differential inhibitors of proliferation of Plasmodium falciparum line D10 (AID 1877);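 also: parasites grown with compound for 72 h before DNA staining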; also: potency is read from the fitted curve at half-maximal effect
# [4] = qHTS for differential inhibitors of proliferation of Plasmodium falciparum line Dd2 (AID 1882); conditions: Potency: Plasmodium falciparum Dd2 proliferation inhibition; also: series mostly up to about 29 µM; nearly all actives have a fitted effect of over 65% in size
# Method in brief: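 Dd2-infected erythrocytes (0.3% parasitemia, 2.5% hematocrit final) incubated with compound 72 h at 37 C, 5% CO2; lysed with saponin/Triton buffer containing SYBR Green I, incubated overnight in the dark, then read by fluorescence (485/535 nm). Normalized to 0.29 uM artemisinin and DMSO.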
# [5] = qHTS for differential inhibitors of proliferation of Plasmodium falciparum line W2 (AID 1883); conditions: Potency: Plasmodium falciparum W2 proliferation inhibition;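 also: parasites grown with compound for 72 h before lysis and staining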; also: potency is read from the fitted curve at half-maximal effect
# [6] = qHTS for differential inhibitors of proliferation of Plasmodium falciparum line HB3 (AID 1886); conditions: Potency: Plasmodium falciparum HB3 proliferation inhibition;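 also: parasites grown with compound for 72 h before SYBR Green readout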; also: potency is read from the fitted curve at half-maximal effect
# [7] = qHTS Assay for Modulators of Human Peripheral Myelin Protein 22 (PMP22) Expression/Activity (AID 1967; active = well fitted curve in the direction sought with a large enough effect in the signal ratio; the % refers to the signal ratio)
# Method in brief: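 Mouse MSC80 Schwann line, Pmp22 promoter–CBG68 reporter, EF-alpha–CBR internal control. 24h compound exposure, 37 °C/5% CO2, DMEM + 10% FBS. Readout: corrected green/red luminescence ratio, normalized to untreated cells; concentration-response curves fitted and classified.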
# [8] = qHTS for differential inhibitors of proliferation of Plasmodium falciparum line 7G8 (AID 1815);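 also: parasite growth measured after three days of incubation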; also: potency is read from the fitted curve at half-maximal effect
# [9] = qHTS Assay for Identification of Small Molecule Inducers of Hypoxia Response (AID 2120; active = well fitted curve in the direction sought with a large enough effect in the signal ratio, with a control signal flat, not every such curve was filed as active; the % refers to the signal ratio)
# Method in brief: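 ME-180 HRE-bla cells plated in Opti-MEM/0.5% dialyzed FBS, rested 4-5 h, then dosed with compound titrations by pin tool. After 17 h at 37 degrees C, CCF4 dye loaded 2.5 h at RT; 460/530 nm ratio gave %Activity and AC50.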
compound,measurement,setting,value
C=C/C(C)=C/[C@@]1(C)SC(=O)C(C)=C1O,Potency,[1],inactive
same,Potency,[2],inactive
same,Potency,[3],inactive
same,Potency,[4],inactive
same,Potency,[5],inactive
same,Potency,[6],inactive
same,outcome,[7],inactive
CN=c1nc(-c2ccccc2)n(-c2ccccc2)s1,Potency,[8],10 µM (active)
same,Potency,[1],10 µM (active)
same,Potency,[4],inactive
same,Potency,[5],10 µM (active)
O=C(O)/C=C\C(=O)O,outcome,[9],inactive
Nc1ccc(O)c([N+](=O)[O-])c1,outcome,[9],inactive
O=C(O)c1cc(O)c(O)c(O)c1,outcome,[9],inactive
NCCO,outcome,[9],inactive
Cn1cc(C2=C(c3ccc(Cl)cc3Cl)C(=O)NC2=O)c2ccccc21,Potency,[8],10 µM (active)
same,Potency,[5],7.08 µM (active)
CN(C)c1ccc(/C=C2\C(=O)Nc3ccccc32)cc1,Potency,[8],8.91 µM (active)
same,Potency,[1],12.6 µM (active)
same,Potency,[5],12.6 µM (active)
same,Potency,[6],10 µM (active)
CN1CCc2cc(NC(=O)Nc3cccnc3)ccc21,Potency,[2],inactive
same,Potency,[3],inactive
same,Potency,[4],inactive
Cc1cc(NC(=O)Nc2ccc3c(ccn3C)c2)sn1,Potency,[8],7.94 µM (active)
same,Potency,[4],inactive
same,Potency,[5],7.94 µM (active)
same,Potency,[6],12.6 µM (active)
O=C(O)c1cc([N+](=O)[O-])ccc1NCCCc1ccccc1,Potency,[1],inactive
same,Potency,[2],inactive
same,Potency,[4],inactive
CN(C)c1ccc(N=NS(=O)(=O)O)cc1,outcome,[9],inactive
O=C(/C=C/c1ccc(O)cc1)c1ccc(O)cc1O,Potency,[8],10 µM (active)
same,Potency,[1],7.94 µM (active)
same,Potency,[3],12.6 µM (active)
same,Potency,[5],10 µM (active)
same,Potency,[6],12.6 µM (active)
Cc1ccc(O)c(N=Nc2ccccc2)n1,Potency,[8],11.2 µM (active)
same,Potency,[1],12.6 µM (active)
same,Potency,[5],10 µM (active)
CCCCCCCCCCCCCCCC(=O)OC(CC(=O)O)C[N+](C)(C)C (stereo unspecified),Potency,[8],inactive
same,Potency,[1],inactive
same,Potency,[3],inactive
same,Potency,[4],inactive
same,Potency,[6],inactive
same,outcome,[7],inactive
